This note sets out measurements from PubChem BioAssay.

Unmarked numbers belong to inactive results. Active and inactive are the calls of the source. Rule as the data show it: active = fold change permeability below about 0.7 or above about 1.3; inactive = in between.

The nature of the experiment: modulators of brain endothelial barrier permeability, primary screen, cell-based, FITC-avidin fluorescence, HTS (AID 1963498). Also: test concentration not given here. The following applies: actives lie on both sides.
With `Cc1cc(C)c(S(=O)(=O)N(CCc2cccc(Br)c2)Cc2ccc(-c3cccc(S(C)(=O)=O)c3)cc2)c(C)c1`, the fold change permeability was 1.8 (active). The same measure for `CN(C)CC(O)Cn1c2ccc(Br)cc2c2cc(Br)ccc21` (centres undefined): 1.5 (active). In the case of `Cc1nc2n(c(=O)c1CCN1CCC(c3noc4cc(F)ccc34)CC1)CCCC2O` (centres undefined), the fold change permeability is 1. Consider `CO/N=C(\C(=O)N[C@@H]1C(=O)N2C(C(=O)O)=C(COC(C)=O)CS[C@H]12)c1csc(N)n1` (stereo in doubt), for which the fold change permeability is 0.8. With `COC(=O)C(N)Cc1ccc(Cl)cc1` (centres undefined), the fold change permeability was 1.1.

Take `Fc1ccc([C@@H]2CCNC[C@H]2COc2ccc3c(c2)OCO3)cc1`: the fold change permeability was 1.2. Regarding `CC1=C(C(=O)O)N2C(=O)[C@@H](NC(=O)[C@H](N)C3=CCC=CC3)[C@H]2SC1`, the fold change permeability is 0.9.

Regarding `O=C(CCCCCN1CCN(c2ccccc2-c2ccccc2)CC1)NC1CCCc2ccccc21` (centres undefined), the fold change permeability is 1.1.

On to `O=c1n(CCCN2CCN(c3cccc(Cl)c3)CC2)nc2ccccn12`, for which the fold change permeability is 1.1. For `CC(=O)NNC(=O)N1Cc2ccccc2Oc2ccc(Cl)cc21`, the fold change permeability is 0.7 (active). In the case of `CCOC(=O)c1ccc(C#Cc2ccc3c(c2)C(C)(C)CCS3)nc1`, the fold change permeability is 2.1 (active). Regarding `O=c1onc2cnc3ccccc3n12`, the fold change permeability is 1.1. With `Nc1ncnc2c1ncn2[C@@H]1O[C@H](CO)[C@@H](O)[C@H]1O`, the fold change permeability was 1.

For `CC(C)(Sc1ccc(CCN(CCCCC2CCCCC2)C(=O)NC2CCCCC2)cc1)C(=O)O`, the fold change permeability is 1. As for `C[C@H]1CC(=O)Nc2cc(C(=O)NCCC3CC3)ccc2N1C(=O)N1CC2CC2C1` (some centres undefined), the fold change permeability was 1.1. Regarding `Cc1c(C(C)C)c(=O)n(-c2ccc(S(=O)(=O)NCCOc3ccccc3)cc2)n1C`, the fold change permeability is 1.3 (active). For `Nc1c(C(=O)Nc2c(F)cc(F)cc2Br)sc2nc3c(cc12)CCC3`, the fold change permeability was 0.9.

Consider `CC(C)NCC(O)COc1ccc(CCOCC2CC2)cc1` (centres undefined), for which the fold change permeability is 1.2. For the compound `CCOC(=O)C(C)(C)Oc1ccc(Cl)cc1`, the fold change permeability is 0.9.

`NS(=O)(=O)c1cc2c(cc1Cl)NC=NS2(=O)=O`: the fold change permeability was 0.9. As for `O=C(O)C1CCCNC1` (centres undefined), the fold change permeability is 1.3 (active). As to `CCCCCN(CCCOC)C(=O)C(CCC(=O)O)NC(=O)c1ccc(Cl)c(Cl)c1` (centres undefined), the fold change permeability is 1. The same measure for `NC(=Nc1ccccc1)NC(=O)c1nc(Cl)c(N)nc1N`: 1.2; for `CC(C(=O)O)c1ccc(CC2CCCC2=O)cc1` (centres undefined): 1.5 (active). Then `COc1ccccc1OCC(O)CN1CCN(CC(=O)Nc2c(C)cccc2C)CC1` (centres undefined), with 0.8; and `CN1CCc2cccc3c2[C@H]1Cc1ccc(O)c(O)c1-3`, with 1; and `N#Cc1cc([N+](=O)[O-])c2sc(C(N)=O)[n+]([O-])c2c1`, with 1.3 (active). On to `CCCCCCCC/C=C\CCCCCCCC(=O)O`, for which the fold change permeability is 0.9. With `COCCNC(=O)COc1ccc(OCCNC[C@H](O)COc2ccccc2)cc1`, the fold change permeability was 1. The same measure for `CCOC(=O)[C@@H](N)CCC(=O)N[C@@H](CSCc1ccccc1)C(=O)N[C@@H](C(=O)OCC)c1ccccc1`: 1.3 (active); for `O=C(Nc1cc(C(F)(F)F)cc(C(F)(F)F)c1)Nc1c(Br)cc(Br)cc1-c1nn[nH]n1`: 0.9; for `NC/C=C/C(=O)O`: 0.8. Regarding `N=C(N)N1CCc2ccccc2C1`, the fold change permeability was 1.3 (active). With `CC(=O)N=c1sc(S(N)(=O)=O)nn1C`, the fold change permeability was 1.4 (active).

In the case of `CC1(C)CC=C(c2cnc3ccccc3c2)c2cc(C(=O)Nc3ccc(C(=O)O)cc3)ccc21`, the fold change permeability was 1.1. On to `Cc1cc(C)cc(NC(=O)CN(c2cc([N+](=O)[O-])ccc2C)S(C)(=O)=O)c1`, for which the fold change permeability was 1.5 (active).

Take `CCCN(CCC)C(=O)C(CCC(=O)O)NC(=O)c1ccccc1` (centres undefined): the fold change permeability was 0.7 (active).

Take `COc1cc2c(cc1O)[C@@H](Cc1ccc(O)c(Oc3ccc(C[C@@H]4c5cc(OC)c(OC)cc5CCN4C)cc3)c1)N(C)CC2`: the fold change permeability was 1.6 (active). On to `O=c1[nH]c(=O)c2nc3ccccc3nc2[nH]1`, for which the fold change permeability is 1.3 (active).
